Screens deposited in PubChem BioAssay by National Center for Advancing Translational Sciences (NCATS).
Giardia FBPA inh = blocks Giardia fructose-bisphosphate aldolase activity; A8B2U2; purified Giardia FBPA; Potency, µM (doses to about 59.6 µM), for inactives: at the top dose activity, negative = inhibition, actives largely listed as inhibitors; 290,000 tested, 0.71% active; AID 2451; further: potency means the concentration at half of the fitted maximal effect; on the % scale 0 is the no-effect control and ±100 the full control effect; nearly all actives have a fitted effect of over 55% in size
Target sequence (A8B2U2 whole entry, looked up): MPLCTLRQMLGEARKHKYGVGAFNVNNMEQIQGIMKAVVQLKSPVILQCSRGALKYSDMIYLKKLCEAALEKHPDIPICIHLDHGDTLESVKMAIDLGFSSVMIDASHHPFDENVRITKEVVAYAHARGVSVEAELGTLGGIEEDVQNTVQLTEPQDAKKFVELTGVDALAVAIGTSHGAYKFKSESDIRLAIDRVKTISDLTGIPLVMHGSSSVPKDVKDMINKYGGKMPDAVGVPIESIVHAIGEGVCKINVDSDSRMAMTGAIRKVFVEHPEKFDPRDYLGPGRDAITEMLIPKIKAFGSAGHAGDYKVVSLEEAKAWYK
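40 nM FBPA preincubated 10 min at RT with compound (up to 57.5 uM final), then substrate plus GAPDH/TPI/NAD/arsenate coupling and diaphorase/resazurin added. Fluorescence read after 20 min at RT, 525/598 nm.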
AmpC no deterg = blocks E. coli AmpC beta-lactamase in detergent-free assay. P00811. AmpC nitrocefin hydrolysis, absorbance 480 nm, 0.0001% Triton. Potency, µM (highest dose often 57.1 µM), for the others: at the highest dose activity change, negative = inhibition, actives largely listed as inhibitors. 330,000 tested, 0.52% active. AID 485341;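 further: potency means the concentration at half of the fitted maximal effect; plate controls were no compound for no effect and no enzyme for full effect; nearly all actives have a fitted effect of over 20% in size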
Target sequence (P00811 whole entry, looked up): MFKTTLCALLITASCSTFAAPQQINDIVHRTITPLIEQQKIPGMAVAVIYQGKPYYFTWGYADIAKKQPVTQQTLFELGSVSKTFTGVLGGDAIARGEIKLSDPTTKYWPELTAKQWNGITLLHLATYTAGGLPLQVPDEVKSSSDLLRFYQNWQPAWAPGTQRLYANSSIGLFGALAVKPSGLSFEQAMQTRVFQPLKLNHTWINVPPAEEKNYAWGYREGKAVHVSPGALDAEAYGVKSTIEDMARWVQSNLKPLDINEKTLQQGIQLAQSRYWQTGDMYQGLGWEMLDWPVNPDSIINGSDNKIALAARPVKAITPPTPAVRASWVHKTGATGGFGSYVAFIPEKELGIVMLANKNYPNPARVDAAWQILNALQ
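20 mM phosphate pH 7.0 + 0.01% (detergent screen) or 0.0001% Triton X-100; 5.3 nM AmpC reagent; cpd preinc 15 min RT; nitrocefin (800 uM stock) to start; A480 q20 s × 4 min; Activity was normalised to no-enzyme and no-compound control wells.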
SARS PLpro yeast-1 = SARS-CoV PLP inhibition in yeast; S. cerevisiae expressing SARS-CoV PLpro, growth rescue; Potency, µM (doses to about 32.9 µM), for inactives: at the highest dose activity, positive = growth rescue, usual class: activators; 330,000 tested, 0.19% active; calls by dose curve; further: potency means the concentration at half of the fitted maximal effect; 0% is about no effect; nearly all actives have a fitted effect of over 55% in size
AmpC inh detg = inhibitors of E. coli AmpC beta-lactamase with detergent | P00811 | 370,000 tested, 0.041% active | Potency, µM (top dose mostly 114 µM), inactives show at the highest dose activity change, negative = inhibition, usual class: inhibitors | AmpC hydrolysis of nitrocefin, absorbance 480 nm, 0.01% Triton;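 further: potency means the concentration at half of the fitted maximal effect; 0% = no-compound wells and -100% = no-enzyme wells; nearly all actives have a fitted effect of over 25% in size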
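AmpC (5.3 nM in the dispensed reagent) in 20 mM phosphate pH 7.0 with 0.01% (detergent screen) or 0.0001% Triton X-100 was preincubated with compounds for 15 min at room temperature. Nitrocefin was then added from an 800 uM solution, and hydrolysis was followed at 480 nm.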
SARS PLpro yeast-2 = Rescues yeast growth by inhibiting SARS-CoV PLpro | AID 652038 | 1,000 tested, 19% active | calls only | shares compounds with SARS PLpro yeast-1 | yeast expressing SARS-CoV PLpro, growth phenotype rescue; call rule not given here
Starred values were filed as active, the others as inactive; [ ] = remark or other dose. This is a sample that favours compounds with a hit; in the whole collection about 1.1% have one here. Unless noted, the call rests on the fitted dose curve; in most records, active means well fitted curve in the direction sought with a large enough effect; inconclusive means small, poorly fitted or top-dose-only effect, or another doubt; inactive means no such curve, though single readings can be large; an effect the other way counts as inactive or inconclusive.

Cc1ccc(NC(=O)Cn2cccc2)c(C)c1 was read as Giardia FBPA inh 2%, AmpC no deterg -6%, SARS PLpro yeast-1 17% and AmpC inh detg -3%.
Screening CCCCn1c(NC(=O)c2ccco2)c(S(=O)(=O)c2ccc(C)cc2)c2nc3ccccc3nc21 returned Giardia FBPA inh inconclusive, AmpC no deterg -36%, SARS PLpro yeast-1 -1% and AmpC inh detg -13%.
`Cc1cc(/C=C2/NC(=O)N(Cc3ccccc3F)C2=O)c(C)n1C(C)C` gave Giardia FBPA inh -14%, AmpC no deterg -37%, SARS PLpro yeast-1 inconclusive, AmpC inh detg -3% and SARS PLpro yeast-2 inactive.
For C[C@@H](NC(=O)c1coc(=O)c(Br)c1)c1ccccc1 the results were Giardia FBPA inh 3%, AmpC no deterg -17%, SARS PLpro yeast-1 8% and AmpC inh detg -2%.
Screening CCC(C(=O)NCCc1ccc(OC)c(OC)c1)n1nc(C)c2sc3ccccc3c2c1=O (configuration not stated) returned AmpC inh detg -1%.
COc1ccc(-n2cc(C(=O)NC(C)c3ccccc3)c3ccccc3c2=O)cc1 (configuration not stated) was read as AmpC inh detg 18%.
Screening O=C(Cn1ccc2cc(S(=O)(=O)N3CCCCC3)ccc21)NCc1ccccc1Cl returned AmpC inh detg 8%.
CSCC[C@H](NC(=O)c1ccc(NC[C@@H](N)CS)cc1-c1ccccc1)C(=O)O was read as Giardia FBPA inh 0%.
COc1cc2cc(CNc3ccc(C)cc3)c(=O)n(CC(=O)Nc3ccc(F)cc3F)c2cc1OC was read as AmpC inh detg -2%.
Screening Cc1sc2ncnc(N/N=C/c3ccccc3O)c2c1C returned Giardia FBPA inh inconclusive, AmpC no deterg 31%, SARS PLpro yeast-1 1.1µM*, AmpC inh detg inconclusive and SARS PLpro yeast-2 inconclusive.
Screening CC1=C(C(=O)OCc2ccccc2)C(/C=C/c2ccccc2)NC(=S)N1 (configuration not stated) returned Giardia FBPA inh 0%, AmpC no deterg -34%, AmpC inh detg inconclusive and SARS PLpro yeast-2 active.
Cc1ccc(-c2cc(=O)c3cc(F)ccc3[nH]2)cc1 was read as Giardia FBPA inh 7%, AmpC no deterg -8%, SARS PLpro yeast-1 inconclusive, AmpC inh detg -6% and SARS PLpro yeast-2 inactive.
`COc1cc(C(Nc2ccccn2)c2ccc3ccc(C)nc3c2O)cc(OC)c1O` (configuration not stated) gave Giardia FBPA inh -5%, AmpC no deterg 50%, SARS PLpro yeast-1 5% and AmpC inh detg -7%.
`COC(=O)c1c(NC(=O)CSc2nc3ccccc3c(=O)n2Cc2ccco2)sc(C)c1C` gave Giardia FBPA inh 5%, AmpC no deterg -31%, SARS PLpro yeast-1 inconclusive, AmpC inh detg -6% and SARS PLpro yeast-2 active.
For O=C(O)CCC(=O)Nc1ccccc1C(=O)NCCc1ccccc1 the results were Giardia FBPA inh -1%, AmpC no deterg -15%, SARS PLpro yeast-1 4µM*, AmpC inh detg -16% and SARS PLpro yeast-2 inactive.
Screening COc1cccc(Cn2c(CNC(=O)CCc3ccccc3)nc3cccnc32)c1 returned AmpC inh detg 1%.
CCn1nnc(-c2ccccc2NS(=O)(=O)c2ccc(S(=O)(=O)N(C)C3CCCCC3)cc2)n1 was read as Giardia FBPA inh 1%, AmpC no deterg -13%, SARS PLpro yeast-1 inconclusive, AmpC inh detg -6% and SARS PLpro yeast-2 active.
Screening NC(=S)N/N=C/c1ccc2ccccc2c1 returned Giardia FBPA inh inconclusive, AmpC no deterg -14%, SARS PLpro yeast-1 5.6µM*, AmpC inh detg -6% and SARS PLpro yeast-2 active.
Screening CCc1ccc(NC(=O)c2ccc(OC)c([N+](=O)[O-])c2)cc1 returned Giardia FBPA inh -2%, AmpC no deterg -2%, SARS PLpro yeast-1 inconclusive, AmpC inh detg -1% and SARS PLpro yeast-2 inactive.
`O=C(Nc1nnc(-c2ccc3c(c2)CCCC3)o1)C1CCCCC1` gave Giardia FBPA inh 4%, AmpC no deterg -26%, SARS PLpro yeast-1 15% and AmpC inh detg -15%.
`COc1ccc(N(C(C)C(=O)NN=C2CCCC2)S(C)(=O)=O)cc1` (configuration not stated) gave Giardia FBPA inh 9%, AmpC no deterg -5%, SARS PLpro yeast-1 11µM*, AmpC inh detg 2% and SARS PLpro yeast-2 inactive.
`S=C(NCc1ccccc1)NCc1ccco1` gave Giardia FBPA inh 1%, AmpC no deterg -23%, SARS PLpro yeast-1 8% and AmpC inh detg inconclusive.
`COc1ccc(Cc2nnc(N/N=C/c3ccc(O)cc3O)[nH]c2=O)cc1OC` gave Giardia FBPA inh -1%, AmpC no deterg -13%, SARS PLpro yeast-1 6.3µM*, AmpC inh detg 5% and SARS PLpro yeast-2 inactive.
Screening CCn1c(C)cc(/C=C2/NC(=O)N(Cc3ccccc3F)C2=O)c1C returned Giardia FBPA inh -16%, AmpC no deterg -12%, SARS PLpro yeast-1 2% and AmpC inh detg -9%.
Screening CCN(CC(=O)Nc1ccc(NC(C)=O)cc1)C(=O)/C=C/c1cccs1 returned Giardia FBPA inh 6%, AmpC no deterg -9%, SARS PLpro yeast-1 -4% and AmpC inh detg 8%.
Screening COCCCNC(=O)c1c(NC(=O)C2COc3ccccc3O2)sc2c1CCCC2 (configuration not stated) returned Giardia FBPA inh 2%, AmpC no deterg -13%, SARS PLpro yeast-1 inconclusive, AmpC inh detg 0% and SARS PLpro yeast-2 inactive.
C=C(C)CNC(=S)N/N=C(\C)c1ccc(Cl)s1 was read as Giardia FBPA inh 5%, AmpC no deterg -18%, SARS PLpro yeast-1 inconclusive, AmpC inh detg 2% and SARS PLpro yeast-2 active.
Screening COc1ccc(Cl)cc1-c1ccc(C(=O)O)o1 returned Giardia FBPA inh 18%[89.2 µM].
O=C(Nc1cccc(NC(=O)c2ccccc2Cl)c1)c1cccc(Br)c1 was read as AmpC inh detg 13%.
Screening CN1C(=O)CC(c2ccccc2)Nc2ccccc21 (configuration not stated) returned Giardia FBPA inh -7%, AmpC no deterg -3%, SARS PLpro yeast-1 -2% and AmpC inh detg 5%.
Screening Cc1cccc(C)c1NC(=O)COC(=O)C1C2CC3OC(=O)C1C3C2 (configuration not stated) returned Giardia FBPA inh 4%, AmpC no deterg -11%, SARS PLpro yeast-1 11µM*, AmpC inh detg -6% and SARS PLpro yeast-2 inactive.
For COc1ccc2nc(SCC(=O)Nc3ccccc3)[nH]c2c1 the results were Giardia FBPA inh -9%, AmpC no deterg -16%, AmpC inh detg 10% and SARS PLpro yeast-2 inactive.
CCOC(=O)c1oc2ccccc2c1CN1CCN(C(=O)c2ccccc2)CC1 was read as Giardia FBPA inh 4%, AmpC no deterg 105%, SARS PLpro yeast-1 3.5µM*, AmpC inh detg inconclusive and SARS PLpro yeast-2 inactive.
Screening O=[N+]([O-])c1cccc(-c2ccc(/C=N/NC(=S)Nc3ccccc3)o2)c1 returned Giardia FBPA inh 9%, AmpC no deterg inconclusive, SARS PLpro yeast-1 inconclusive, AmpC inh detg inconclusive and SARS PLpro yeast-2 active.
Screening CCCCc1nn2c(=O)cc(COC(=O)c3ccc(NC(=O)C4CCCCC4)cc3)nc2s1 returned AmpC inh detg 18%.
